PubChem BioAssay AID2316 (Broad Institute, 2010)
The campaign covered roughly 29,000 compounds. Fewer than 10 were called active. These entries were drawn from the full list. A number with no mark means an inactive call. The rule behind the calls is not given here.

Assay: reversal of PD-1 mediated T-cell inhibition, primary screen, luminescence, primary human CD4 T cells, PD-L1 beads (AID 2316);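 note: 0% = median vehicle wells and 100% = positive control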
Details: CellTiter-Glo 96 h, active compounds read high

SMILES | activation [%]
C[C@@H]1CN([C@@H](C)CO)C(=O)c2cc(NC(=O)CCCN(C)C)ccc2O[C@@H]1CN(C)Cc1ccncc1 | 0.414
CCOc1ccc(NC(=O)C(C)Sc2nnc(C)n2-c2ccccc2)cc1 (stereo not given) | -0.74
C[C@@H]1CCCCO[C@@H](CN(C)C(=O)NC2CCCCC2)[C@@H](C)CN([C@H](C)CO)C(=O)c2cc(NC(=O)CCC(F)(F)F)ccc2O1 | -0.155
COc1cc(OC)cc(C(=O)N2CCN=C2c2ccccc2)c1 | 0.604
C[C@@H]1CN([C@@H](C)CO)C(=O)c2cc(NC(=O)Cc3ccccc3)ccc2O[C@H]1CN(C)Cc1ccc(Cl)c(Cl)c1 | -0.482
Cc1ccccc1N=C(N)N=C(N)N | -0.656
C[C@@H]1CCCCO[C@H](CN(C)C(=O)C2CCCCC2)[C@@H](C)CN([C@H](C)CO)C(=O)c2cc(NC(=O)C3CCCCC3)ccc2O1 | -3.28
CC(=O)c1cccc(NC(=O)CN(C)S(=O)(=O)c2ccc3ccccc3c2)c1 | 0.81
COc1ccccc1-n1c(N)cc(=O)nc1SCC(=O)Nc1ccc(Br)cc1 | 1.16
C[C@H](CO)N1C[C@H](C)[C@H](CN(C)S(=O)(=O)c2cccs2)Oc2ccc(NC(=O)Nc3ccccc3)cc2C1=O | -1.39
Cc1ccc(-c2noc(CSc3nnc(-c4cccs4)n3C)n2)cc1 | 0.512
Cc1ccc(C)c(OCC(=O)Nc2ccccc2C#N)c1 | -3.9
COc1ccc(S(=O)(=O)N(C)C[C@@H]2Oc3ccc(NS(=O)(=O)c4ccc(Cl)cc4)cc3C(=O)N([C@H](C)CO)C[C@H]2C)cc1 | -2.88
O=C(OCC1OC(Oc2ccc(O)cc2COC(=O)C2(O)C(O)CCC(O)C2O)C(O)C(O)C1O)c1ccccc1 (stereo not given) | -1.74
C[C@@H]1CN([C@@H](C)CO)C(=O)c2cccc(NS(=O)(=O)c3ccc(Cl)cc3)c2O[C@@H]1CN(C)C(=O)Nc1ccccc1 | -0.568
C[C@@H]1CN([C@H](C)CO)C(=O)Cc2cc(NC(=O)Cn3cnnn3)ccc2O[C@H]1CN(C)Cc1ccc(Cl)c(Cl)c1 | 1.08
C[C@@H]1CN([C@@H](C)CO)C(=O)c2cccc(NS(=O)(=O)c3ccc(F)cc3)c2O[C@@H]1CN(C)Cc1ccc(C(=O)O)cc1 | 1.83
C[C@H]1CN([C@@H](C)CO)C(=O)c2cc(NS(=O)(=O)c3cccs3)ccc2O[C@@H]1CN(C)C(=O)Nc1cccc2ccccc12 | -0.392
COc1ccc(NC(=O)Nc2ccc3c(c2)CC(=O)N([C@H](C)CO)C[C@H](C)[C@H](CN(C)Cc2ccncc2)O3)cc1 | 0.119
CC(=O)Nc1ccc(Nc2c3c4c(cccc4[nH]c2=O)C(=O)c2ccccc2-3)cc1 | -3.04
Cc1noc(C)c1S(=O)(=O)Nc1ccc2c(c1)CC(=O)N([C@@H](C)CO)C[C@H](C)[C@@H](CN(C)S(=O)(=O)c1cn(C)cn1)O2 | 1.24
C[C@H]1CN([C@@H](C)CO)C(=O)c2cccc(NS(=O)(=O)c3ccc(F)cc3)c2O[C@@H]1CN(C)C | 0.422

SMILES | activation [%]
Cc1ccc(S(=O)(=O)Nc2ccc3c(c2)C(=O)N([C@H](C)CO)C[C@H](C)[C@H](CN(C)S(C)(=O)=O)O3)cc1 | 0.318
COc1ccc(NC(=O)Nc2cccc3c2O[C@H](CN(C)C(=O)Nc2ccc(F)cc2)[C@@H](C)CN([C@@H](C)CO)C3=O)cc1 | 1.83
COc1ccc(NC(=O)N(C)C[C@@H]2OCCCC[C@@H](C)Oc3ccc(NC(=O)NC4CCCCC4)cc3C(=O)N([C@H](C)CO)C[C@@H]2C)cc1 | 0.764
CCOc1ccc(NC(=O)CSc2nccc(C)n2)cc1 | 1.48
Cc1ccc(C)c(NC(=O)CSc2nc(C)nc3sc(C)c(C)c23)c1 | 0.586
CC(C)(C)c1ccc(S(=O)(=O)NCC(=O)Nc2ccc(F)cc2)cc1 | -2.51
COC(=O)c1c(NC(=O)COc2ccc(C(C)C)c(C)c2)sc2c1CCC2 | 0.596
O=S(=O)(c1ccccc1)c1nc(-c2ccccc2F)oc1NCc1cccnc1 | -0.501
COc1ccccc1N(CC(=O)Nc1ccc(C(F)(F)F)cc1)S(C)(=O)=O | 0.0709
C[C@@H]1CN([C@H](C)CO)C(=O)c2cccc(NC(=O)c3ccncc3)c2O[C@@H]1CN(C)C | 0.1
Cc1ccc(S(=O)(=O)Nc2ccc3c(c2)CC(=O)N([C@H](C)CO)C[C@@H](C)[C@H](CN(C)S(=O)(=O)c2c(C)noc2C)O3)cc1 | 0.836
O=C(NCc1ccccn1)C(=O)Nc1cccc(Cl)c1Cl | 2.26
COC1OC(O)C(O)C12CC[C@@]1(O2)[C@H](C)C[C@H]2OC(=O)[C@@]3(C)CCC[C@]1(C)C23 (stereo not given in full) | 0.449
Cc1ccc(S(=O)(=O)CCC(=O)Nc2ccc(Cl)cc2)cc1 | 0.811
Cc1ccc(C(=O)O)cc1S(=O)(=O)NCC1CCCO1 (stereo not given) | -0.751
COc1ccc(NC(=O)Nc2ccc3c(c2)CC(=O)N([C@@H](C)CO)C[C@H](C)[C@H](CN(C)C(=O)Nc2ccc4c(c2)OCO4)O3)cc1 | 0.0102
COc1ccc2nc3c(nc2c1)C(=O)c1ccccc1C3=O | 0.69
C[C@H](CO)N1C[C@H](C)[C@@H](CN(C)Cc2ccccc2)Oc2c(NC(=O)CCCCCC(=O)Nc3ccccc3N)cccc2C1=O | -2.46
Cc1ccc(S(=O)(=O)N(C)C[C@H]2Oc3ccc(NC(=O)Cc4cn(C)c5ccccc45)cc3CC(=O)N([C@@H](C)CO)C[C@H]2C)cc1 | -0.47
C/C=C(/C)C(=O)O[C@H]1CC(C)(C)C[C@H]2C3=CCC4[C@@]5(C)CC[C@H](O[C@@H]6O[C@H](C(=O)O)[C@@H](O[C@@H]7O[C@H](CO)[C@H](O)[C@H](O)[C@H]7O[C@@H]7O[C@H](CO)[C@@H](O)[C@H](O)[C@H]7O)[C@H](O)[C@H]6O[C@@H]6O[C@@H](C)[C@H](O)[C@@H](O)[C@H]6O)C(C)(C)C5CC[C@@]4(C)[C@]3(C)[C@@H](OC(C)=O)[C@@H](O)[C@@]12COC(C)=O (stereo not given in full) | -14.9
C[C@@H]1CCCCO[C@H](CN(C)Cc2ccncc2)[C@@H](C)CN([C@H](C)CO)C(=O)c2cc(NC(=O)CCCN(C)C)ccc2O1 | 0.961
Cc1cc(C)c(C(=O)CSc2nc(C)cc(=O)[nH]2)c(C)c1 | 1.17

SMILES | activation [%]
CS(=O)(=O)N(CC(=O)N1CCOCC1)c1ccc2c3c(cccc13)CC2 | 0.857
COc1cc(C2OC(c3cc(OC)c(OC)c(OC)c3)C(C)C2C)cc(OC)c1OC (stereo not given) | 0.69
Cc1noc(C)c1NC(=O)N(C)C[C@H]1Oc2ccc(NS(=O)(=O)c3ccc(F)cc3)cc2C(=O)N([C@@H](C)CO)C[C@H]1C | 2.2
COc1ccc(NC(=O)N(C)C[C@H]2Oc3c(NC(=O)Nc4cccc5ccccc45)cccc3C(=O)N([C@@H](C)CO)C[C@H]2C)cc1 | 0.624
CC(=O)Oc1ccc2occ(C(=O)c3cc4ccccc4o3)c2c1 | -0.284
CS(=O)(=O)N(CC(=O)Nc1cc(C(F)(F)F)ccc1Cl)c1ccc(Br)cc1 | -0.295
C[C@H]1CN([C@@H](C)CO)C(=O)c2cccc(NC(=O)C3CCOCC3)c2O[C@@H]1CN(C)C | 0.0381
C[C@@H]1CN([C@@H](C)CO)C(=O)Cc2cc(NC(=O)CCCCCC(=O)Nc3ccccc3N)ccc2O[C@@H]1CN(C)C(=O)NC1CCCCC1 | 0.434
C[C@@H]1CN([C@H](C)CO)C(=O)c2cc(NC(=O)Nc3ccc4c(c3)OCO4)ccc2O[C@H]1CN(C)C(=O)Nc1ccccc1 | 0.77
Cn1nc(C(=O)O)c2ccccc2c1=O | -0.137
COc1ccc(S(=O)(=O)N(C)CC(=O)Nc2cccc(C(F)(F)F)c2)cc1OC | -1.43
CCCCCC(O)c1cccc(OCc2ccc3ccccc3n2)c1 (stereo not given) | 5.54
C[C@H]1CN([C@@H](C)CO)C(=O)c2cccc(NC(=O)c3ccncc3)c2O[C@H]1CN(C)C | 2.81
O=C(O)C1CC=CCC1C(=O)Nc1ccc(C(=O)N2CCCCC2)c(Cl)c1 (stereo not given) | 2.23
Cc1ccc(S(=O)(=O)N(C)C[C@@H]2Oc3c(NC(=O)C4CCCCC4)cccc3C(=O)N([C@H](C)CO)C[C@H]2C)cc1 | 1.48
Cc1ccc(S(=O)(=O)Nc2ccc3c(c2)C(=O)N([C@H](C)CO)C[C@H](C)[C@@H](CN(C)S(=O)(=O)c2cccs2)O3)cc1 | -1.04
CC(C)CSc1nnc(CSCc2nc(-c3ccc(Cl)cc3)cs2)n1C | 1.7
CS(=O)(=O)N(CC(=O)Nc1ccc(F)c(Cl)c1)C1CCCCC1 | 0.469
CC(C)NC(=O)N(C)C[C@@H]1Oc2ccc(NS(=O)(=O)c3ccccc3)cc2C(=O)N([C@@H](C)CO)C[C@H]1C | 1.49
C[C@H]1CN([C@@H](C)CO)C(=O)Cc2cc(NC(=O)CCCCCC(=O)Nc3ccccc3N)ccc2O[C@H]1CN(C)C(=O)Nc1ccc(F)cc1 | 0.894
Cc1noc(C)c1S(=O)(=O)N(C)C[C@@H]1Oc2c(NS(=O)(=O)c3cn(C)cn3)cccc2C(=O)N([C@H](C)CO)C[C@@H]1C | 1.65
